# Measurements taken from PubChem BioAssay AID2315 (National Center for Advancing Translational Sciences (NCATS), 2010).
# Several values for one entry are separate records, joined by “and”; a condition that tells them apart may be missing. Identical values can stand only once. Among all 290,000 compounds or so, about 27,000 (9.3%) were called active. The entries come from a sample that favours actives as a whole. Values without a mark were called inactive. Rule as the data show it: active = inhibition mostly above about 28% (no sharp cut-off); inactive = mostly below about 43%.
# Assay: A qHTS for Small Molecule Inhibitors of Shiga Toxin; also: 0% is about no effect
# Details: Vero cells, Shiga toxin protein synthesis inhibition reporter; at 38.7 µM, hits give high values
row,SMILES,inhibition
1,CCC(Cc1ccccc1)NS(=O)(=O)c1ccc2c(c1)NC(=O)CS2 (centres undefined),1.38%
2,Brc1ccccc1/C=N/Nc1nc2ccccc2o1,68.5% (active)
3,Cc1c(Cl)cccc1NC(=S)NCC(O)c1ccccc1 (centres undefined),8.12%
4,O=C(CSc1nnc2n1CCCN2)c1ccccc1,53.5% (active)
5,CCOc1ccc(-c2noc(CCC(=O)NC3CCCC3)n2)cc1OC,-7.65%
6,CCN1C(=NCCc2cccnc2)N[C@@H](c2ccccc2)[C@H](C(=O)OC)[C@H]1C,12.2% and -9.8%
7,Cc1ccc(NC(=O)CCC(=O)c2ccc(Br)cc2)cc1,-4.63%
8,CCn1cc(CN2CCC(n3nccc3NC(=O)CCCc3ccccc3)CC2)c(C)n1,-4.01%
9,CC1CCCN(CCCNC(=O)CN2C(=O)COc3ccc(S(=O)(=O)N4CCOCC4)cc32)C1 (centres undefined),-5.12%
10,CN(Cc1ccco1)S(=O)(=O)c1nnc(NC(=O)c2ccccc2)s1,38.9%
11,c1c2c(cc3sc(N4CCCCC4)nc13)OCCO2,14.5%
12,COc1ccc(/C=C2\SC(=S)N(CCC(=O)Nc3ccccn3)C2=O)cc1OC,-13.3%
13,Cc1ccc(SCCN2C(=O)NC(C)(C)C2=O)cc1,5.57%
14,O=C(CSc1ncccn1)N1CCCC1,15.5%
15,O=C(c1cc(COc2ccc(F)c(F)c2)on1)N1CCOCC1,90.7% (active)
16,Cc1cc(NC(=O)Nc2ccccc2[N+](=O)[O-])no1,28.7%
17,Cc1cc(C)cc(N(CCC#N)C(=O)CN2C(=O)NC3(CCCC3)C2=O)c1,23%
18,COc1cc(NC(=O)c2ccc(-c3csc(C)n3)cc2)c(OC)cc1Cl,-19.7%
19,Cn1c(=O)n(C)c2cc(C(=O)Nc3ccc(Br)cc3)ccc21,-10.4%
20,COc1ccc(CCn2c(=N)c(C(=O)NCC3CCCO3)cc3c(=O)n4cccc(C)c4nc32)cc1OC (centres undefined),2.54%

row,SMILES,inhibition
1,O=C(CSc1nc2ccccc2o1)N1CCN(c2ccc(Cl)cc2)CC1,-1.01%
2,CN(CC(=O)Nc1ccc(F)cc1)C(=O)c1ccc(-c2ccc(Cl)cc2)o1,5.28%
3,Cc1ccc(Cn2ccc(NC(=O)C3C4CCC(C4)C3C(=O)O)n2)cc1 (centres undefined),-3.4%
4,Cc1nn(CC(=O)NC2CCCCC2)c(=O)c2cccn12,1.03%
5,Cc1ccccc1OCC(=O)Nc1nc(C)c(C(=O)N(C)C)s1,13.1%
6,CC(=O)c1ccc(N2Cc3ccccc3C2)cc1,79.3% (active)
7,COc1ccc(Cl)cc1-n1c(=S)sc2c(=O)n(-c3ccc(F)cc3)c(SCC(=O)O)nc21,19.4%
8,Cc1ccc(NC(=O)O/N=C/c2cccc([N+](=O)[O-])c2)cc1,70.8% (active)
9,Cc1nn(CCCC(=O)NCc2ccccc2Cl)c(=O)c2nccn12,-3.9%
10,CC(=O)O[C@H]1c2ccccc2-c2ccccc2[C@@H]1OC(C)=O,-4.45%
11,OCCN1CCN(C(=S)c2ccc(-c3ccccc3)cc2)CC1,0.879%
12,COc1ccc(CNC(=O)CN(Cc2ccccc2Cl)C(=O)c2csnn2)cc1,-3.03%
13,COc1ccc(CNS(=O)(=O)c2ccc(NC(=O)N3CCCCC3)cc2)cc1,1.93%
14,COc1cc(N2C(=O)CSC2=S)cc(OC)c1OC,-9%
15,FC(F)(F)c1nnc2c3ccccc3c(Cl)nn12,5.58%
16,O=C(O)CCn1c(Cc2ccccc2)nc2ccccc21,22.4%
17,O=C(c1noc2c1CCCC2)N1CCc2ccccc2C1,67.4% (active)
18,COc1ccc(/C=N/NC(=O)c2ccc(Cl)cc2)cc1COC(C)=O,-2.77%
19,CCSc1nnc(-c2cc3c(s2)-c2ccccc2CC3)o1,73.3% (active)
20,Cc1cc(C)nc(NC(=O)Nc2ccccc2C(F)(F)F)n1,59.8% (active)

row,SMILES,inhibition
1,C=C(C)CNC(=S)Nc1ccc(S(=O)(=O)Nc2cnc3ccccc3n2)cc1,6.75%
2,N#Cc1c(Cl)nc(-c2cccnc2)nc1-c1ccccc1,-3.23%
3,CCOc1ccccc1NC(=O)Cn1nnc(C(=O)NCc2cccs2)c1N,-4%
4,COc1ccc(N2CCN(C(=O)/C(C#N)=C/c3ccccc3)CC2)cc1,33.9%
5,O=C(Nc1nc(-c2ccncc2)cs1)C1COc2ccccc2O1 (centres undefined),-4.34%
6,N/C(=N\OC(=O)c1ccc([N+](=O)[O-])cc1)c1ccccn1,71% (active)
7,CCOC(=O)c1c(NC(=O)c2ccc(N3CCOCC3)c([N+](=O)[O-])c2)sc(C)c1C,9.37%
8,CCc1nc2cccnc2n1-c1ccc(C(=O)O)cc1,-6.32%
9,CCN1CCN(CCNC(=O)c2ccc3c(c2)NC(=O)/C(=C\c2ccc(OC)c(OC)c2)S3)CC1,-8.25%
10,O=C(NNC(=O)c1ccc(Cl)cc1Cl)c1cccs1,74.9% (active)
11,Cc1ccc(-n2nc3cc(Cl)c(NC(=O)c4ccco4)cc3n2)cc1,75.3% (active)
12,O=C(/C=C\NCC(=O)c1ccccc1)c1ccccc1,17.6%
13,COc1ccc(/C=C2\SC(=S)N(CCC(=O)Nc3cccc(C(=O)O)c3)C2=O)cc1OC,2.9%
14,O=C(CCc1ccccc1)NNC(=O)c1ccc(Br)cc1,34.5%
15,O=c1[nH]n(-c2ccc([N+](=O)[O-])cc2)c(=O)c2ccccc12,-17%
16,CCOC(=O)CSc1nnc(-c2ccc([N+](=O)[O-])cc2)o1,7.13%
17,COc1ccccc1NC(=O)c1cc(N2C(=O)C3C4CCC(C4)C3C2=O)ccc1Cl (centres undefined),-3.33%
18,O=C(CSc1ncccn1)NCCc1ccccc1,1.16%
19,COC(=O)c1ccc(NC(=O)Nc2ccc(C)cc2)cc1,46% (active)
